Potency data for 7 molecules are collected here from PubChem BioAssay (Tox21).

Inconclusive results are not listed. The source made the active and inactive calls. Unless noted, calls follow the shape of the full dose curve.

The nature of experiment [1]: Nuclear factor erythroid 2-related factor 2/antioxidant responsive element (Nrf2/ARE) small molecule agonists: qHTS cell viability counter screen in human keratinocytes (AID 1919968; active = well fitted curve in the direction sought with a large enough effect in the repeat runs; an effect the other way counts as inactive or inconclusive; also: nearly all actives have a fitted effect of over 55% in size; also: potency is read from the fitted curve at half-maximal effect). The gist of the method:
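Viability counter-screen: KeratinoSens reporter cells, DMSO-delivered compounds, 23 h at 37 C, CellTiter-Fluor fluorescence.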

Experiment [2] can be described thus: Nuclear factor erythroid 2-related factor 2/antioxidant responsive element (Nrf2/ARE) small molecule agonists: luciferase reporter gene qHTS assay in human keratinocytes (AID 1919969). Also: nearly all actives have a fitted effect of over 35% in size. Also: potency is read from the fitted curve at half-maximal effect.
The target in experiment [3] is Gonadotropin-releasing hormone receptor (Homo sapiens) (UniProt P30968). Kind of experiment: Human gonadotropin-releasing hormone receptor (GnRHR) small molecule agonists, calcium flux assay in GnRHR-HEK293 cells (AID 1920063). Also: nearly all actives have a fitted effect of over 35% in size. The gist of the method: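 Tox21-format agonist screen using human GnRHR-expressing HEK293 cells and a fluorescent calcium dye; kinetic 3-min fluorescence reading after compound addition, 15-point concentration series run in triplicate.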
Gonadotropin-releasing hormone receptor (Homo sapiens), sequence (P30968 whole entry, looked up): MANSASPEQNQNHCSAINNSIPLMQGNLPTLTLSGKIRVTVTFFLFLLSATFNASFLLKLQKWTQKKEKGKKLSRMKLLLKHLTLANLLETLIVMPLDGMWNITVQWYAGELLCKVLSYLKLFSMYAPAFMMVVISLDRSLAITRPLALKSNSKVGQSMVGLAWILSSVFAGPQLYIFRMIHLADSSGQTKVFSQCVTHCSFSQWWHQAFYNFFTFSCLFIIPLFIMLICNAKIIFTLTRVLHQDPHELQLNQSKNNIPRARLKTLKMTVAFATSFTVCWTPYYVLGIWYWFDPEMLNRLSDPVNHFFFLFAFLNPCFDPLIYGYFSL
(Calcium assays in cells follow changes in intracellular calcium, usually with a dye or a luminescent sensor.)

In experiment [4] the target is KiSS-1 receptor (Homo sapiens) (UniProt Q969F8). Kind of experiment: Human kisspeptin (KISS1R) small molecule agonists, calcium flux assay in KISS1R-HEK293 cells (AID 1920064; active = well fitted curve in the direction sought with a large enough effect in the repeat runs; an effect the other way counts as inactive or inconclusive). The essentials:
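Intracellular calcium mobilization in KISS1R-HEK293 cells was recorded by fluorescence (Ex/Em 480/540) for 3 min following compound addition to cells pre-loaded 1 h with calcium dye.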

Experiment [5] is described as follows: G protein-coupled receptor (GPCR) small molecule agonists, calcium flux assay: HEK293 wild type cell line counter screen (AID 1920065). The gist of the method: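 In this agonist-mode screen, ATP is the positive control and DMSO the vehicle. Cells grow 18 h before a 1 h dye incubation at 37 C; signal is taken at Ex/Em 480/540 over 3 min.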
A short description of experiment [6]: p53 small molecule agonists, cell-based qHTS assay with rat liver microsomes (AID 1963578). The essentials:
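Agonist mode in p53RE-bla reporter cells, with compounds co-incubated 16 h at 37 C alongside 0.5 mg/mL rat liver microsomes and 0.5 mg/mL NADPH (final), followed by a 2 h LiveBLAzer detection step.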
On the technique in general: qHTS replaces the single test concentration by a dilution series.

The nature of experiment [7]: p53 small molecule agonists, cell-based qHTS assay with human liver microsomes: qHTS cell viability counter screen (AID 1963579). Also: nearly all actives have a fitted effect of over 45% in size. The essentials:
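Metabolically activated exposure: compounds, human liver microsomes and NADPH (0.5 mg/mL final apiece) were added to p53RE-bla cells seeded 5 h earlier, left 16 h at 37 C, and then assessed for viability by CellTiter-Glo luminescence.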

Experiment [8] can be described thus: p53 small molecule agonists, cell-based qHTS assay with rat liver microsomes: qHTS cell viability counter screen (AID 1963580). Also: nearly all actives have a fitted effect of over 45% in size. The essentials:
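p53RE-bla HCT-116 cells were exposed 16 h at 37 C to compounds with rat liver microsomes (0.5 mg/mL) and NADPH (0.5 mg/mL). Viability was measured in the same wells as ATP content by CellTiter-Glo luminescence.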

Experiment [9] can be described thus: p53 small molecule agonists, cell-based qHTS assay (AID 1963582; active = well fitted activation curve with a large enough effect in the signal ratio in the repeat runs, not every such curve was filed as active; the % refers to the signal ratio). The essentials: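 Agonist activity was scored from beta-lactamase FRET fluorescence in p53RE-bla cells treated 16 h at 37 C with compounds in DMSO, substrate incubation being 2 h at room temperature.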
In experiment [10] the target is 5-hydroxytryptamine receptor 2A (Homo sapiens) (UniProt P28223). Kind of experiment: 5-hydroxytryptamine receptor 2A (HTR2A) small molecule agonists, cell-based qHTS assay (AID 1963587). Also: nearly all actives have a fitted effect of over 30% in size. The essentials:
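CHO cells stably expressing human HTR2A, plated 18 h, loaded with calcium dye 1 h at 37 C. Agonist mode: compounds added and intracellular calcium fluorescence recorded kinetically for 2 min at 1 sec intervals.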

The target of experiment [11] is Muscarinic acetylcholine receptor M1 (Homo sapiens) (UniProt P11229). Kind of experiment: Cholinergic receptor muscarinic 1 (CHRM1) small molecule antagonists, cell-based qHTS assay (AID 1963588). Also: nearly all actives have a fitted effect of over 40% in size. The gist of the method: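 CHRM1-CHO calcium-flux assay, antagonist mode. Cells were seeded 18 h, dye-loaded 1 h at 37 C and given compound for 5 min at RT, then acetylcholine was added at 50nM. FDSS fluorescence was read 3 min; 15 concentrations, three runs.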
Muscarinic acetylcholine receptor M1 (Homo sapiens), sequence (P11229 whole entry, looked up): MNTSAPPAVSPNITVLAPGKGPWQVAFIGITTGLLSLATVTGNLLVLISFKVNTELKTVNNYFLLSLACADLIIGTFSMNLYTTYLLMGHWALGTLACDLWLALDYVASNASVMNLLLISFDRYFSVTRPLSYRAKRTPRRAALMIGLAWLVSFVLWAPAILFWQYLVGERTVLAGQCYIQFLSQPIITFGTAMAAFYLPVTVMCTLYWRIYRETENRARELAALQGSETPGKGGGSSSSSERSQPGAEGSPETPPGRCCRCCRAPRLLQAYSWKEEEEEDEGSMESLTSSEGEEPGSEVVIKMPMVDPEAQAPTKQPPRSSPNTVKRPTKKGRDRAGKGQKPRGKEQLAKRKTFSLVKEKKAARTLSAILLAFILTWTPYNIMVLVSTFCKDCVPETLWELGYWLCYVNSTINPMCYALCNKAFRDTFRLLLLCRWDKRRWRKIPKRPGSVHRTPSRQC

The target is the same in experiment [12]. Nature of the experiment: Cholinergic receptor muscarinic 1 (CHRM1) small molecule agonists, cell-based qHTS assay (AID 1963589). Also: nearly all actives have a fitted effect of over 35% in size. The essentials:
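Stable CHRM1-CHO cells (human receptor) were incubated 18 h, dye-loaded for 1 h at 37 C and exposed to test compounds for agonist activity, with calcium-dependent fluorescence followed kinetically.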

The nature of experiment [13]: cAMP Responsive Elements (CRE) small molecule agonists, cell-based qHTS assay (AID 1963590). The gist of the method: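 FRET-based beta-lactamase readout (LiveBLAzer B/G, 2 h RT) quantified CRE activation in HEK 293T CRE-bla cells after 3 h treatment with DMSO-dissolved compounds.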
Experiment [14] in a line: cAMP Responsive Elements (CRE) small molecule antagonists, cell-based qHTS assay (AID 1963591; active = well fitted inhibition curve with a large enough effect in the signal ratio in the repeat runs, not every such curve was filed as active; the % refers to the signal ratio). The gist of the method:
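qHTS in CRE-bla HEK 293T cells: compound in DMSO, then 0.25 uM NKH477 (final), 3 h at 37 °C/5% CO2; beta-lactamase FRET read-out after 2 h substrate incubation.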

In experiment [15] the target is Beta-2 adrenergic receptor (Homo sapiens) (UniProt P07550). Nature of the experiment: Adrenergic beta2 receptor (ADRB2) small molecule antagonists, cell-based qHTS assay (AID 1963592). Also: series mostly up to about 92 µM; nearly all actives have a fitted effect of over 50% in size. The essentials:
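Cells (CHO, stable ADRB2 overexpression) incubated 18-20hr at 37C; compounds added from DMSO; agonist mix (1nM isoproterenol, 100uM IBMX, 25uM Ro-20-1724) added; 0.5hr RT; d2-cAMP and anti-cAMP-cryptate added; 1hr RT; 665/615 nm read.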

The nature of experiment [16]: p53 small molecule agonists, cell-based qHTS assay: qHTS cell viability counter screen (AID 1963581). Also: nearly all actives have a fitted effect of over 45% in size. The gist of the method: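 Compounds are pinned onto HCT-116 p53RE-bla cells and left 16 h at 37 C. Following the reporter FRET read, ATP is quantified by CellTiter-Glo luminescence after 30 min at room temperature.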
The target in experiment [17] is 5-hydroxytryptamine receptor 2A (Homo sapiens) (UniProt P28223). Nature of the experiment: 5-hydroxytryptamine receptor 2A (HTR2A) small molecule antagonists, cell-based qHTS assay (AID 1963586). Also: nearly all actives have a fitted effect of over 45% in size. The gist of the method: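 Antagonist-mode intracellular calcium assay: DOI (4 nM) added after 5 min compound pre-incubation at room temperature to dye-loaded HTR2A-CHO cells. Fluorescence followed for 3 min, sampled every second.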
5-hydroxytryptamine receptor 2A (Homo sapiens), sequence (P28223 whole entry, looked up): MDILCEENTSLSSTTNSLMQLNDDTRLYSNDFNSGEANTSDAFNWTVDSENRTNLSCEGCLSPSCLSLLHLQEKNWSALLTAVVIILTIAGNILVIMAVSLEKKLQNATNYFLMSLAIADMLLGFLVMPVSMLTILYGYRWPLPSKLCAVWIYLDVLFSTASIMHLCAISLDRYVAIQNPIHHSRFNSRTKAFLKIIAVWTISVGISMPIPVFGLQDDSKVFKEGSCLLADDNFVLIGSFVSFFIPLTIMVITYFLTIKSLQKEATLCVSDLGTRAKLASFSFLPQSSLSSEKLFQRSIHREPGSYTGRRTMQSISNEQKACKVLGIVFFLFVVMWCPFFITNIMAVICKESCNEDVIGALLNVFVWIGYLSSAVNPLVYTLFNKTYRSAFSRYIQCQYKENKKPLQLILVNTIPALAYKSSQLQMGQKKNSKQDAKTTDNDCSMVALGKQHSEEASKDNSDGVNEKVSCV

Experiment [18] deals with D(2) dopamine receptor (Homo sapiens) (UniProt P14416). Nature of the experiment: Dopamine D2 receptor (DRD2) small molecule agonists, cell-based qHTS assay (AID 1963594). Also: nearly all actives have a fitted effect of over 35% in size. The essentials:
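HEK293 cells stably expressing human DRD2, pre-treated with PDE inhibitor Ro20-1724 (0.1 mM final) and compound 10 min at room temperature, then stimulated with NKH477 (200nM […]) for 30 min. cAMP read by HTRF (665/620 nm).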

Experiment [19] shares this target. Nature of the experiment: Dopamine D2 receptor (DRD2) small molecule antagonists, cell-based qHTS assay (AID 1963595; active = well fitted inhibition curve with a large enough effect in the signal ratio in the repeat runs, with a control signal flat; the % refers to the signal ratio; also: potency is read from the fitted curve at half-maximal effect). The essentials:
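Stable D2 receptor HEK293 line, 24 h after seeding. Compound preincubated 10 min, then quinpirole (12 nM) with forskolin analogue NKH477 (200 nM), 30 min, room temperature. Detection by time-resolved FRET of cAMP.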

Experiment [20] deals with Beta-2 adrenergic receptor (Homo sapiens) (UniProt P07550). Kind of experiment: Adrenergic beta2 receptor (ADRB2) small molecule agonists, cell-based qHTS assay (AID 1963593).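 Also: CHO cells stably overexpressing human ADRB2.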 The gist of the method: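 CHO cells stably over-expressing ADRB2 were plated overnight at 37C, then dosed with compounds plus a stimulation mix containing 100uM IBMX and 25uM Ro-20-1724 for 0.5hr at room temperature. cAMP was measured by HTRF competition, 1hr.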
Beta-2 adrenergic receptor (Homo sapiens), sequence (P07550 whole entry, looked up): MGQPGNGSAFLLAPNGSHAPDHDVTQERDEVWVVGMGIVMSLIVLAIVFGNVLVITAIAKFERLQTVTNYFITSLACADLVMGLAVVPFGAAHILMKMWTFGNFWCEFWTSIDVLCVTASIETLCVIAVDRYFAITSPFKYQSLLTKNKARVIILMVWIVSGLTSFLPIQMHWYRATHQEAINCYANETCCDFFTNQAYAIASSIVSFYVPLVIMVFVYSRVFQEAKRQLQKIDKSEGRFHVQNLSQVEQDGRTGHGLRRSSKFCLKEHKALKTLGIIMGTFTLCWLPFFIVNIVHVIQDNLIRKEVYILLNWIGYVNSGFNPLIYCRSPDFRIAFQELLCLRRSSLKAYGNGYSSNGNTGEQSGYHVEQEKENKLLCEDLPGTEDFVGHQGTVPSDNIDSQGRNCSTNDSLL

KiSS-1 receptor (Homo sapiens), sequence (Q969F8 whole entry, looked up): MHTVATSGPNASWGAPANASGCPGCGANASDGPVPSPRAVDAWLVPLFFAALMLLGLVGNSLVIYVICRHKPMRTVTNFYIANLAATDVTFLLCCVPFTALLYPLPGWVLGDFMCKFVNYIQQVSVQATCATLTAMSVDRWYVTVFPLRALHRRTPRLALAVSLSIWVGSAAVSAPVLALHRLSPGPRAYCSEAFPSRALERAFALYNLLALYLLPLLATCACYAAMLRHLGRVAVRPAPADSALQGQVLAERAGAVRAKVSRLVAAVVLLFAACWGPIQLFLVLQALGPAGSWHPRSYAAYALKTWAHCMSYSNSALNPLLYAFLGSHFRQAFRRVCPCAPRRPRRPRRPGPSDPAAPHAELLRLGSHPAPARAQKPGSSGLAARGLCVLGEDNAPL
D(2) dopamine receptor (Homo sapiens), sequence (P14416 whole entry, looked up): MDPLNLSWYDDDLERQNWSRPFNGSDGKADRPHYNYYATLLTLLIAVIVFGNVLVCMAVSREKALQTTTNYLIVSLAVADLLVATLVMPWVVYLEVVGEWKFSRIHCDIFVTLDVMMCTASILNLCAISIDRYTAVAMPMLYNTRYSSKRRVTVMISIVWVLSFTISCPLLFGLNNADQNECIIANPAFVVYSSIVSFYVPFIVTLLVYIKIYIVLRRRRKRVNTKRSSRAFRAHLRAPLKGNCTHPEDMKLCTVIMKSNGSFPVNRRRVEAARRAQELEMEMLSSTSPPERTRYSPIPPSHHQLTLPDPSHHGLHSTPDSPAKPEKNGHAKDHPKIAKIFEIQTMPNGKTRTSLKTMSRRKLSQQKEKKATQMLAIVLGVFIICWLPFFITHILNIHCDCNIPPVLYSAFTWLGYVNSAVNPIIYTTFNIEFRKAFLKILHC

Take `CC1=CC(=O)/C(=C(/C)O)C(=O)O1`: the Potency result in [1], in experiment [2], in [3], in experiment [4], in experiment [5] and in experiment [6] was “inactive” each time. The Potency entry in experiment [7], in [8], in experiment [9], in experiment [10], in experiment [11] and in experiment [12] was “inactive” throughout. The Potency result in experiment [13], in experiment [14] and in experiment [15] was “inactive” throughout.
In the case of `CC[C@H]1O[C@]2(CC[C@@H]1C)C[C@@H]1C[C@@H](C/C=C(\C)C[C@@H](C)/C=C/C=C3\CO[C@@H]4[C@H](O)C(C)=C[C@@H](C(=O)O1)[C@]34O)O2`, the values for the Potency in experiment [1] and in experiment [19] were 15.2 µM (active) and 48.1 µM (active), respectively. The Potency entry in experiment [2], in experiment [3], in experiment [4], in [5], in [6] and in [7] was “inactive” each time. Further, the Potency result in experiment [8], in experiment [16], in [17], in [10], in experiment [11] and in experiment [12] was “inactive” each time. Further, the Potency entry in [15] and in experiment [18] was “inactive” each time.
With `CCO[Si](CCCS)(OCC)OCC`, the Potency entry in experiment [1], in [2], in experiment [3], in [4], in experiment [5] and in experiment [6] was “inactive” throughout. The Potency entry in experiment [8], in experiment [16], in experiment [9], in experiment [17], in experiment [10] and in experiment [11] was “inactive” throughout. In addition, the Potency result in experiment [12], in [13], in experiment [14], in experiment [15], in experiment [20] and in experiment [18] was “inactive” each time.
Regarding `Oc1ccc2c(c1)-c1ccccc1C2`, the Potency result in experiment [1], in experiment [2], in experiment [3], in [4], in experiment [5] and in experiment [6] was “inactive” throughout. The Potency entry in [7], in experiment [17], in experiment [10], in experiment [11], in experiment [12] and in experiment [13] was “inactive” throughout. Further, the Potency entry in [15], in experiment [18] and in experiment [19] was “inactive” throughout.
For the molecule `CCCCC1C(=O)N(c2ccccc2)N(c2ccc(O)cc2)C1=O` (stereo not given), the figures for the Potency in experiment [1] and in experiment [2] were 21.1 µM (active) and 10.6 µM (active), respectively. The Potency result in [3], in [4], in experiment [5], in [6], in [7] and in experiment [8] was “inactive” throughout. Besides, the Potency result in [16], in [17], in experiment [10], in experiment [11], in experiment [15] and in experiment [18] was “inactive” each time.
As for `CCS(=O)(=O)c1ccc(OC)c(C(=O)OC)c1`, the Potency entry in experiment [1], in [2], in experiment [3], in [4], in experiment [5] and in experiment [6] was “inactive” throughout. For the same molecule, the Potency entry in [8], in experiment [16], in [9], in [17], in [10] and in experiment [11] was “inactive” throughout. Also, the Potency entry in experiment [12], in [13], in experiment [14], in experiment [15], in experiment [20] and in experiment [18] was “inactive” throughout. For the same molecule, in experiment [19], the Potency entry was “inactive”.
With `Clc1ccc2nsnc2c1NC1=NCCN1`, the Potency entry in experiment [1], in experiment [2], in experiment [3], in [4], in [5] and in [6] was “inactive” in each case. For the same molecule, the Potency result in [8], in experiment [16], in [9], in experiment [17], in experiment [10] and in experiment [11] was “inactive” in each case. Moreover, the Potency result in experiment [12], in [13], in experiment [14], in experiment [15], in [20] and in experiment [18] was “inactive” in each case.
